Data from publication PMC4336329 (PLoS ONE, 2015).
Hit rate of the full screen: of about 310,000 compounds, about 14,000 (4.5%) showed an effect of 50% or more. The effect is printed as a negative number. Shown is part of a subset that was picked to be rich in strong results.
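Note: peak tail current of the secondary pulse compared with the same well before compound.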

These compounds were tested against human ether-à-go-go-related gene (hERG) potassium channel (human, UniProt Q12809) (assay: primary screen, population patch clamp on CHO cells stably expressing hERG; higher = less effect of the substance).
human ether-à-go-go-related gene (hERG) potassium channel, sequence (Q12809 whole entry, looked up): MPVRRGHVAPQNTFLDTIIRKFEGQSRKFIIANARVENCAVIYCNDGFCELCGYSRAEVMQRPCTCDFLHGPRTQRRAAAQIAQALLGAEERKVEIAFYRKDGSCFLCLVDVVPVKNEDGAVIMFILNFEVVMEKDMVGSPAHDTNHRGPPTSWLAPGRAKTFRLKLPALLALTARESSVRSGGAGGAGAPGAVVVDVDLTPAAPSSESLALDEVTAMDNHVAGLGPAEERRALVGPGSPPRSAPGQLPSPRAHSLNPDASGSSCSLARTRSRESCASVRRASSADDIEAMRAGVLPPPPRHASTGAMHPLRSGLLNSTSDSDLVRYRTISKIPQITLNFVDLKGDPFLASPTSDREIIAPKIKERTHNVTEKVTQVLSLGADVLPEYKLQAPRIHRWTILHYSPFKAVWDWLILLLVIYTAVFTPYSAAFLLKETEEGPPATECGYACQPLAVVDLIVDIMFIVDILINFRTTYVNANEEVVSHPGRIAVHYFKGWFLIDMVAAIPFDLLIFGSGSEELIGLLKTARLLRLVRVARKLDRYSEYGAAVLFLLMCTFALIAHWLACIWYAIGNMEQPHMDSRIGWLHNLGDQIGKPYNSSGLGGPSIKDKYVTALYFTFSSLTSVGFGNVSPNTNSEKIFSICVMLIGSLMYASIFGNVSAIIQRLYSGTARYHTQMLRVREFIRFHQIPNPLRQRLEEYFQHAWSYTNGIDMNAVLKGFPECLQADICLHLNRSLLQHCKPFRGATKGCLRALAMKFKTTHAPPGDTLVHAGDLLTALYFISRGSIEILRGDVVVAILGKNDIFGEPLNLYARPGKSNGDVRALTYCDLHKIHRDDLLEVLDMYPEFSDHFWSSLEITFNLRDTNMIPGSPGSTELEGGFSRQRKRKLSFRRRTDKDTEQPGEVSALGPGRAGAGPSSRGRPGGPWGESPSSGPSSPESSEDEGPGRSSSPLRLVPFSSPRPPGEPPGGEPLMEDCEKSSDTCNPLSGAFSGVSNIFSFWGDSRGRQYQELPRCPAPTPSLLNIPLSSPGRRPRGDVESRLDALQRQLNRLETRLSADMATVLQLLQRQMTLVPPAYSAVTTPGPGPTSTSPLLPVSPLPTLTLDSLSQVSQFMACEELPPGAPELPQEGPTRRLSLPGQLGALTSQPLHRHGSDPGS
In the case of `CCCC(=O)C1=C(O)C(C(=O)OC)C(C)(C)CC1=N` (centres unmarked), the “hERG current change (%, negative = inhibition) at 10uM” value is reported as 19.9%. In the case of `O=C(c1ccc2c(c1)OCO2)C1CCCN(Cc2ccc(F)c(F)c2)C1` (centres unmarked), the “hERG current change (%, negative = inhibition) at 10uM” value is reported as -65.4%. For `COc1cc(C(=S)N2CCOCC2)ccc1OC(=O)c1ccc([N+](=O)[O-])cc1[N+](=O)[O-]`, the “hERG current change (%, negative = inhibition) at 10uM” value was 17.1%. With `COC(=O)C1CCN(Cc2c(C(=O)N3C[C@@H](C)O[C@@H](C)C3)nc3ccc(Cl)cn23)CC1` the “hERG current change (%, negative = inhibition) at 10uM” value was 21.1%. With `COC(=O)/C=C1\C(=O)N(c2nc3ccc(OC)cc3s2)C(=S)N1c1ccc(F)cc1` the “hERG current change (%, negative = inhibition) at 10uM” value was -7.23%. `Cc1noc(C)c1S(=O)(=O)N1CCC(C(=O)O)CC1` was tested, and the “hERG current change (%, negative = inhibition) at 10uM” value was -3.88%. For `Cc1cccc(C)c1NC(=S)N1CCCN(C)CC1`, the “hERG current change (%, negative = inhibition) at 10uM” value was 15.2%. With `COC(=O)c1c(N2C(=O)[C@H]3[C@@H](C2=O)[C@]2(C(=O)Nc4c2ccc(C)c4C)N2CCC[C@@H]32)sc(C)c1C` the “hERG current change (%, negative = inhibition) at 10uM” value was 15.4%. `COc1ccc(-c2ocnc2C(=O)Nc2ccc3c(c2)CCC3)cc1` was tested, and the “hERG current change (%, negative = inhibition) at 10uM” value was 8.64%. With `O=C(CN1CCN(S(=O)(=O)c2ccc(Cl)cc2)CC1)NCc1cccs1` the “hERG current change (%, negative = inhibition) at 10uM” value was -59.1%. In the case of `C=CCn1cnc2c(sc3nc(C)cc(C)c32)c1=O`, the “hERG current change (%, negative = inhibition) at 10uM” value is reported as -6.75%. With `CC(C)(C)c1cc(-c2n[nH]c(=S)n2-c2ccc(Cl)cc2)n[nH]1` the “hERG current change (%, negative = inhibition) at 10uM” value was 17.3%. With `Cc1sc2nc(C3CCCCC3)nc(SCC(=O)N3CC(=O)Nc4ccccc43)c2c1C` the “hERG current change (%, negative = inhibition) at 10uM” value was 52.8%. `Cn1c(=O)c2c(nc(NCc3ccc4c(c3)OCO4)n2Cc2ccc(F)cc2)n(C)c1=O` was tested, and the “hERG current change (%, negative = inhibition) at 10uM” value was -5.77%. For `COc1cc(/C=C/C(=O)OCC(=O)N2CCN(C(=O)c3ccco3)CC2)ccc1O`, the “hERG current change (%, negative = inhibition) at 10uM” value was 2.55%. With `CCOC(=O)N1CCc2c(sc3ncn(C)c(=O)c23)C1` the “hERG current change (%, negative = inhibition) at 10uM” value was 5.05%. With `CC(C)(C)c1ccc(OCCOCCn2cnc3ccccc3c2=O)cc1` the “hERG current change (%, negative = inhibition) at 10uM” value was -36.8%. For `N#Cc1ccc(C(=O)CN2CCN(c3ccccc3)CC2)cc1`, the “hERG current change (%, negative = inhibition) at 10uM” value was -42.8%. For `O=C(O)CCCNc1cc(N2CCN(C(=O)c3ccco3)CC2)c2noc3c2c1C(=O)c1ccccc1-3`, the “hERG current change (%, negative = inhibition) at 10uM” value was 19%. `COc1ccc2nc(C)cc(C(=O)O)c2c1` was tested, and the “hERG current change (%, negative = inhibition) at 10uM” value was 0.7%. In the case of `CC(=O)N/C(=C\c1cccc([N+](=O)[O-])c1)C(=O)NC(C)C`, the “hERG current change (%, negative = inhibition) at 10uM” value is reported as 2.75%. In the case of `COCc1nnc(NC(=O)c2cccc(NC(=O)c3ccccc3)c2)s1`, the “hERG current change (%, negative = inhibition) at 10uM” value is reported as -8.59%. For `COc1ccc(Br)cc1CN1CCCC(C(=O)N2CCCCC2)C1.O=C(O)C(=O)O` (centres unmarked), the “hERG current change (%, negative = inhibition) at 10uM” value was -55.8%. In the case of `Cn1c(=O)c2c(nc(SCC(=O)NCc3ccc4c(c3)OCO4)n2Cc2ccccc2)n(C)c1=O`, the “hERG current change (%, negative = inhibition) at 10uM” value is reported as -46.9%. `O=C(NCc1ccccc1)C1=C[C@@H](c2ccc(Br)cc2)C[C@@H](OCCCCO)O1` was tested, and the “hERG current change (%, negative = inhibition) at 10uM” value was -36.8%. In the case of `O=S1(=O)c2cccc3cccc(c23)N1Cc1nnc(-c2ccccc2Br)o1`, the “hERG current change (%, negative = inhibition) at 10uM” value is reported as -9.83%. `COc1ccc(N2CCN(CC(O)c3c[nH]c4ccc(OC)cc34)CC2C)cc1` (centres unmarked) was tested, and the “hERG current change (%, negative = inhibition) at 10uM” value was -68.1%. In the case of `COc1cc(/C=N/NC(=O)c2ccc(Cn3cc([N+](=O)[O-])cn3)o2)cc(Br)c1O`, the “hERG current change (%, negative = inhibition) at 10uM” value is reported as -77.5%. For `O=C(CN1C2CCCC1CC(NC(=O)C1CCCCC1)C2)Nc1ccccc1` (centres unmarked), the “hERG current change (%, negative = inhibition) at 10uM” value was -27%. In the case of `O=C(/C=C/c1ccccc1[N+](=O)[O-])N1CCN(c2ccc(F)cc2)CC1`, the “hERG current change (%, negative = inhibition) at 10uM” value is reported as -56.5%. `COC(=O)c1[nH]c2ccc(F)cc2c1NS(=O)(=O)c1ccc(F)c(C)c1` was tested, and the “hERG current change (%, negative = inhibition) at 10uM” value was 0.344%. In the case of `COc1ccc(C(CNC(=O)COc2ccccc2C)N2CCCCC2)cc1` (centres unmarked), the “hERG current change (%, negative = inhibition) at 10uM” value is reported as -20.7%. `CCOC(=O)C1CCN(C(=O)c2cc(OCC)c(OCC)c(OCC)c2)CC1` was tested, and the “hERG current change (%, negative = inhibition) at 10uM” value was -3.3%. With `CCCCCn1c(SC(C)C(C)=O)nc2c1c(=O)[nH]c(=O)n2C` (centres unmarked) the “hERG current change (%, negative = inhibition) at 10uM” value was -92.5%. `COc1cccc(N2CCN(C3CC(=O)N(c4ccc(Cl)c(Cl)c4)C3=O)CC2)c1` (centres unmarked) was tested, and the “hERG current change (%, negative = inhibition) at 10uM” value was -0.0262%. With `O=C(NCCCN1CCCC1=O)c1ccc2c(=O)n(Cc3ccco3)c(=S)[nH]c2c1` the “hERG current change (%, negative = inhibition) at 10uM” value was -17.8%. With `CN1CCc2c(n(CC(O)CN3CCN(CCO)CC3)c3ccccc23)C1=O.Cl` (centres unmarked) the “hERG current change (%, negative = inhibition) at 10uM” value was 2.24%. For `CCCCNC(=O)CS(=O)Cc1nc(-c2ccc(C)cc2)oc1C` (centres unmarked), the “hERG current change (%, negative = inhibition) at 10uM” value was -17.5%. In the case of `CCOC(=O)Cc1[nH]nc2c1C(c1cccc(OC)c1OC)C(C#N)=C(N)O2` (centres unmarked), the “hERG current change (%, negative = inhibition) at 10uM” value is reported as -0.21%. With `C=CCn1c2ccccc2c2nnc(SCCN3CCCCC3)nc21` the “hERG current change (%, negative = inhibition) at 10uM” value was -46.4%. With `CCOC(=O)N1CCN(C(=O)C2CCN(C(=O)c3ccc(C(C)(C)C)cc3)CC2)CC1` the “hERG current change (%, negative = inhibition) at 10uM” value was -31%. In the case of `CC(=O)OC(C(=O)Nc1nccs1)c1ccccc1` (centres unmarked), the “hERG current change (%, negative = inhibition) at 10uM” value is reported as 2.26%. `Cc1ccc(-n2ncc(C(=O)NCC3CCN(C4CCCC4)C3)c2C2CCN(C(=O)OC(C)(C)C)CC2)cc1` (centres unmarked) was tested, and the “hERG current change (%, negative = inhibition) at 10uM” value was -20.4%. In the case of `NS(=O)(=O)c1ccc(CCNC(=O)Nc2ccc(Cl)c(Cl)c2)cc1`, the “hERG current change (%, negative = inhibition) at 10uM” value is reported as 15.3%. For `NS(=O)(=O)c1ccc(CNC(=O)CCC2CCCCC2)cc1`, the “hERG current change (%, negative = inhibition) at 10uM” value was -2.5%. For `Cc1c(C(=O)N(C)CCC#N)oc2ccc(S(=O)(=O)N3CCOCC3)cc12`, the “hERG current change (%, negative = inhibition) at 10uM” value was 10.1%. For `O=S(=O)(CCSc1ccc(C(F)(F)F)cn1)c1ccc(Cl)cc1`, the “hERG current change (%, negative = inhibition) at 10uM” value was 13%. In the case of `Nc1c(C(=O)NC2CCCCC2)nsc1C(=O)OCC(=O)NC1CCCCC1`, the “hERG current change (%, negative = inhibition) at 10uM” value is reported as 12.5%. With `COc1cc(C2C(C#N)=C(N)N(c3cccnc3)C3=C2C(=O)CCC3)ccc1O` (centres unmarked) the “hERG current change (%, negative = inhibition) at 10uM” value was -12%. With `CCCn1c(N)c(C(=O)CSc2nnnn2-c2ccc(O)cc2)c(=O)n(C)c1=O` the “hERG current change (%, negative = inhibition) at 10uM” value was 5.2%. With `O=C(CN1CCN(S(=O)(=O)c2ccccc2)CC1)Nc1cccc(C(F)(F)F)c1` the “hERG current change (%, negative = inhibition) at 10uM” value was -56.2%. For `Cc1c(C(C)NC(=O)c2cc(COc3cccc4cnccc34)on2)cnn1C` (centres unmarked), the “hERG current change (%, negative = inhibition) at 10uM” value was -55.6%. `O=C(NCc1ccc(F)cc1)c1ccc(N2CCOCC2)c([N+](=O)[O-])c1` was tested, and the “hERG current change (%, negative = inhibition) at 10uM” value was -39.6%. With `CN(CCC#N)C(=O)COC(=O)c1ccc(Cl)c(S(=O)(=O)N(C)c2ccccc2)c1` the “hERG current change (%, negative = inhibition) at 10uM” value was -58.2%. `O=C(CSc1ccc(Cl)cc1)Nc1ccc(N2CCN(c3ccccc3)CC2)c(F)c1` was tested, and the “hERG current change (%, negative = inhibition) at 10uM” value was 24.9%. With `CCOC(=O)CSCC(=O)N1CCC(Cc2ccccc2)CC1` the “hERG current change (%, negative = inhibition) at 10uM” value was 3.24%.
